This note sets out measurements from PubChem BioAssay (NCATS).

Test [1] in a line: Cell Viability - BJ (AID 421; calls by dose curve;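 further: potency means the concentration at half of the fitted maximal effect; cells exposed to compound for 40 hours at 37 °C before readout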). The settings on record: BJ fibroblast viability, qHTS. A digest of the protocol:
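Normal human BJ foreskin fibroblasts, 1500/well in complete medium, treated 40 hr at 37 °C. Cellular ATP by CellTiter-Glo luminescence; normalized to DMSO and 100 uM tamoxifen, AC50 from Hill fit.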

The nature of test [2]: Cell Viability - Jurkat (AID 426;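 active means dose-dependent loss of cell ATP signal giving a full or clear fitted curve, ranked by lower potency value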;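 further: potency means the concentration at half of the fitted maximal effect; cells exposed to compound for 40 hours at 37 °C before ATP read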). The settings on record: qHTS. A digest of the protocol: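 Cytotoxicity taken as drop in cellular ATP (CellTiter-Glo luminescence, 20 min room temperature) after 40 hr, 37C treatment of 5000 Jurkat Clone E6-1 cells per well; concentration-response fitted with Hill equation for AC50.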
A short description of test [3]: Cell Viability - MRC5 (AID 434; calls by dose curve;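 further: potency means the concentration at half of the fitted maximal effect; cells exposed to compound for 40 hours at 37 °C; potency reflects cytotoxicity seen as loss of intracellular ATP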). The settings on record: MRC5 lung fibroblast viability, qHTS. A digest of the protocol:
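AC50 values come from Hill-equation fits of intracellular ATP loss, measured by CellTiter-Glo luminescence. Normal lung fibroblasts (MRC5) had 40 hr compound treatment at 37 C, normalized between DMSO and 100 uM tamoxifen.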
For orientation: In qHTS, concentration-response curves come from the screen itself.

Test [4] is described as follows: Cell Viability - SK-N-SH (AID 435; calls by dose curve; further: potency means the concentration at half of the fitted maximal effect). The settings on record: SK-N-SH neuroblastoma cell viability qHTS. A digest of the protocol:
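Luminescent ATP signal served as the viability read-out after 40 hours of compound treatment of human neuroblastoma SK-N-SH cells. Concentration-response data, scaled between DMSO and 100 uM tamoxifen, gave AC50 values by standard Hill modeling.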

The target of test [5] is Mitogen-activated protein kinase 10 (Mus musculus) (UniProt Q61831). The test can be described thus: JNK3 AlphaScreen Assay (AID 530; active means well fitted curve in either direction with a large enough effect, not every such curve was filed as active;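 further: kinase came from lysate of stimulated human HepG2 cells; signal reports phosphorylation of biotinylated GST-cJun 1-79 at Ser73 with 10 µM ATP; on the % scale 0 is the no-effect control and ±100 the full control effect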). The settings on record: JNK3 lysate, c-Jun phosphorylation; series mostly up to 57.1 µM. The method, boiled down: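 qHTS titrations with 15 min compound pre-incubation before adding ATP (10 uM final). Read-out: AlphaScreen of Ser73-phosphorylated biotin-GST-cJun using HepG2 lysate JNK3 activated by IL-1β and TNFα.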

Test [6] in a line: Cell Viability - N2a (AID 540).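 Further: plate controls were DMSO alone for no effect and tamoxifen control for full effect; nearly all actives have a fitted effect of over 45% in size.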 The settings on record: N2a mouse neuroblastoma cell viability; activity change, negative = cytotoxicity: at 92.2 µM (top of the series). A digest of the protocol:
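CellTiter-Glo ATP luminescence, read 20 min after reagent at room temperature, reported viability following 40 h compound treatment at 37 °C. N2a mouse neuroblastoma cells seeded 1500/well; Hill equation gave AC50.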

A short description of test [7]: Cell Viability - NIH 3T3 (AID 541).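 Further: plate controls were DMSO alone for no effect and tamoxifen positive control for full effect; nearly all actives have a fitted effect of over 25% in size.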 The settings on record: NIH 3T3 cell viability, qHTS; activity change, negative = cytotoxicity: at 92.2 µM (top of the series). The method, boiled down:
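Intracellular ATP (CellTiter-Glo luminescence, 20 min at room temperature) measured after 40 hr compound exposure at 37 °C of 1000 NIH 3T3 mouse fibroblasts/well in complete medium; AC50 derived by Hill-equation modelling of qHTS concentration-response curves.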

Test [8] can be described thus: Cell Viability - HUV-EC-C (AID 542). Further: on the % scale 0 is the no-effect control and ±100 the full control effect; nearly all actives have a fitted effect of over 35% in size. The settings on record: HUV-EC-C endothelial cell viability, qHTS; series mostly up to 92.2 µM. The method, boiled down:
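CellTiter-Glo luminescence measured ATP loss in HUV-EC-C cells (1000/well) after 40 hr compound exposure at 37 °C, in complete culture medium. Concentration-response data were Hill-fitted to give AC50.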

Test [9] is described as follows: Cell Viability - H-4-II-E (AID 543). Further: on the % scale 0 is the no-effect control and ±100 the full control effect; nearly all actives have a fitted effect of over 35% in size. The settings on record: H-4-II-E rat hepatoma viability; series mostly up to 92.2 µM. A digest of the protocol: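 CellTiter-Glo luminescence (intracellular ATP) measured after 40 h compound exposure at 37 °C in H-4-II-E rat hepatoma cells seeded at 1500/well. Values are AC50s fitted with the standard Hill equation.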
Test [10] can be described thus: Cell Viability - SH-SY5Y (AID 544). Further: nearly all actives have a fitted effect of over 55% in size. The settings on record: SH-SY5Y neuroblastoma cell viability; viability change, negative = cytotoxic: at 92.2 µM (top of the series). A digest of the protocol: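 Cytotoxicity measured via ATP-dependent luciferase luminescence (CellTiter-Glo) following 40 h, 37 °C exposure of 1500 SH-SY5Y cells per well. Concentration-response data were fitted with the standard Hill equation to give AC50.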

Test [11] can be described thus: Cell Viability - Renal Proximal Tubule (AID 545). Further: nearly all actives have a fitted effect of over 40% in size. The settings on record: renal proximal tubule cells viability, primary cells of rat origin; series mostly up to 91.7 µM. A digest of the protocol: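 Luminescent ATP signal (CellTiter-Glo) served as the viability read-out after 40 hr compound exposure of freshly isolated rat proximal tubule cells at 37 °C. Concentration-dependent ATP loss was fitted with the Hill equation to give AC50.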

Test [12] in a line: Cell Viability - Mesenchymal (AID 546).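 Further: cells exposed to compound for 40 hours before reading.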 The settings on record: mesenchymal cells viability, qHTS; series mostly up to 91.7 µM. The method, boiled down:
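CellTiter-Glo luminescence (intracellular ATP, 20 min room temperature) after 40 hr compound exposure at 37 °C of 1000 glomerulus-derived human kidney mesenchymal cells/well; AC50 values obtained by fitting qHTS concentration-response data to the Hill equation.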

Test [13] in a line: Cellular Toxicity (caspase-3) HepG2 (AID 654).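 Further: cells exposed to compound for 16 hours before reading; 0% = DMSO alone and 100% = caspase signal from 100 µM tamoxifen.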 The settings on record: HepG2 caspase-3 activation, luminescence; series mostly up to 92.2 µM. A digest of the protocol:
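Caspase 3/7 activation is measured as a luminescence increase (aminoluciferin substrate) after 16 h compound exposure of human hepatocarcinoma HepG2 cells. AC50 values are Hill fits, scaled between DMSO baseline and 100 uM tamoxifen stimulation.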

Test [14] can be described thus: Cellular Toxicity (caspase-3) Jurkat (AID 655).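 Further: cells exposed to compound for 16 h at 37 °C before reading.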 The settings on record: Jurkat caspase-3 activation, luminescence; caspase-3 activation: at 92.2 µM (top of the series), DMSO = 0%, tamoxifen = 100%. The method, boiled down: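 5000 Jurkat cells/well; compound 16 hr, 37 °C; Caspase-Glo 3/7 added, 20 min RT; luminescence read. Norm: DMSO = 0%, tamoxifen 100 uM = 100%. AC50, Hill model.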

Test [15] in a line: Cellular Toxicity (caspase-3) HUV-EC-C (AID 656). The settings on record: HUV-EC-C cells, caspase-3 activation (apoptosis), vehicle = 0, 100 µM tamoxifen = 100%; series mostly up to 92.2 µM. A digest of the protocol:
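qHTS; HUV-EC-C, 1000 cells/well; 5 hr settle, 16 hr cmpd, 37°C; Caspase-Glo 3/7, 20 min RT; luminescence. Norm: DMSO = 0%, tamoxifen 100 uM = 100%. Hill-fit AC50.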

The nature of test [16]: Cellular Toxicity (caspase-3) SHSY5Y (AID 657).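 Further: cells exposed to compound for 16 hours at 37 °C.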 The settings on record: SH-SY5Y caspase-3 activation, DMSO zero, 10 µM staurosporine = 100%; series mostly up to 91.7 µM. The method, boiled down: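 qHTS, SH-SY5Y, 1500 cells/well, 5 h pre-incubation 37 °C; compound 16 h 37 °C; Caspase-Glo 3/7 1 h RT; luminescence. Norm.: DMSO = 0, 10 uM staurosporine = 100%. Hill fit → AC50.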

A short description of test [17]: Cellular Toxicity (caspase-3) BJ (AID 658).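 Further: cells exposed to compound for 16 hours.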 The settings on record: BJ fibroblasts, luminescence, normalized: DMSO 0%, staurosporine 100%; series mostly up to 91.7 µM. The method, boiled down: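 Caspase-Glo 3/7 luminescence, read 1 hr after reagent at room temperature, in normal BJ fibroblasts exposed 16 hours at 37 °C. AC50 values from Hill-equation concentration-response, scaled between DMSO basal and 10 uM staurosporine as 100%.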

The nature of test [18]: Cellular Toxicity (caspase-3) MRC-5 (AID 659). The settings on record: MRC-5 cells, luminescence, normalized: DMSO 0%, 10 µM staurosporine 100%; series mostly up to 91.7 µM. The method, boiled down: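 Luminescent Caspase-Glo 3/7 read-out (1 h, room temperature) after a 16 h, 37 °C compound exposure of MRC-5 lung fibroblasts at 1500 cells/well. Concentration-response AC50 from Hill equation; 0% DMSO, 100% 10 uM staurosporine.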

Test [19] can be described thus: Cell Viability - HepG2 (AID 433; calls by dose curve; further: potency means the concentration at half of the fitted maximal effect). The settings on record: qHTS. A digest of the protocol:
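Read-out is luciferase-based quantitation of cellular ATP as a measure of viable HepG2 cells after 40 h treatment at 37 °C. Signal decrease is scaled between DMSO-only and 100 uM tamoxifen controls, with AC50 fitted by the Hill equation.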

Unmarked numbers belong to inactive results. Records with an inconclusive call do not appear. Active and inactive are the calls of the source. Unless noted, the call rests on the fitted dose curve; in most records, active means well fitted curve in the direction sought with a large enough effect; inconclusive means small, poorly fitted or top-dose-only effect, or another doubt; inactive means no such curve, though single readings can be large; an effect the other way counts as inactive or inconclusive. Where only a bound is given, the exact number is not on record here.

For the compound `O=[N+]([O-])c1cc(C(F)(F)F)ccc1Cl`, the Potency in test [1], in test [2], in test [3] and in test [4] was more than 92 µM each time. Further, the compound was classed as inactive in test [5], in test [15], in test [16], in test [17] and in [18]. In addition, in test [6], the activity change, negative = cytotoxicity was 4.62%. Moreover, the Potency entry in test [7], in test [8], in test [9], in test [10], in test [11] and in [12] was “inactive” throughout. In test [13], the Potency result is “inactive”. Moreover, the caspase-3 activation in test [14] is 0.364%.
`C=C(C)C(=O)OCC(C)C`: the Potency in [1], in [2], in test [19], in test [3] and in [4] was more than 92 µM throughout. The compound was called inactive in [5], in test [15], in [16], in test [17] and in test [18]. Moreover, in test [6], the activity change, negative = cytotoxicity was 1.04%. The Potency result in test [7], in [8], in test [9], in test [10], in test [11] and in test [12] was “inactive” each time. Also, the Potency entry in test [13] was “inactive”. Moreover, the caspase-3 activation in [14] is 0.091%.
Turning to `CC(O)CC(C)O` (configuration not stated), the Potency in [1], in [2], in test [19], in [3] and in test [4] was more than 92 µM throughout. The outcome in test [5], in test [15], in test [16], in test [17] and in [18] was inactive. In addition, in [6], the activity change, negative = cytotoxicity is -8.39%. Further, the Potency result in [7], in [8], in test [9], in test [10], in [12] and in [13] was “inactive” each time. The caspase-3 activation in [14] is 0.345%.
With `Nc1cc(Cl)c([N+](=O)[O-])cc1O`, the Potency in test [1], in [2], in test [19], in test [3] and in test [4] was more than 92 µM throughout. Also, the compound was called inactive in [5], in test [15], in test [16], in test [17] and in [18]. Besides, in test [6], the activity change, negative = cytotoxicity was -99.1% (active). Moreover, the Potency entry in test [8], in [9], in test [10], in test [11], in test [12] and in test [13] was “inactive” each time. Also, in test [14], the caspase-3 activation was 1.7%.
Take `ON=C1CCCCC1`: the Potency in [1], in test [2], in test [19], in test [3] and in test [4] was more than 92 µM each time. The result in test [5], in test [15], in test [16], in test [17] and in test [18] was inactive. The activity change, negative = cytotoxicity in [6] was 0.317%. Moreover, the Potency result in test [7], in [8], in [9], in test [10], in [11] and in test [12] was “inactive” throughout. Further, the Potency entry in test [13] was “inactive”. In addition, the caspase-3 activation in [14] is -0.266%.
